In PubChem BioAssay:
The source made the active and inactive calls.

Experiments:
[1] = test system: Human papillomavirus type 1a protein E7 (residues 44-93); assay: small molecules binding HPV E7 44-93 – biochemical, small-molecule microarray, residues 44-93, 635 nm fluorescence, primary screen (AID 1108); settings: fluorescence 635 nm, higher = more signal;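 note: E7 fragment applied at 1 µg/mL in TBST for 1 h at 4 C; score combines spot fluorescence with its signal to noise ratio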
[2] = hepatitis C replication reporter changes, two-sided – Huh7 cells, luciferase reporter, HCV replication inhibitor project, primary screen (AID 1109); settings: Huh7 HCV replicon luciferase reporter, 48 h; higher = more signal;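 note: huh7 hepatoma cells harbouring a luciferase neomycin HCV replicon reporter; luciferase luminescence as measure of HCV replicon replication; test concentration not given here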
[3] = biological target: Left-right determination factor 2 (Homo sapiens) (UniProt O00292); assay: small molecules binding LEFTY2 protein – biochemical, small-molecule microarray, 635 nm fluorescence scan, primary screen (AID 1110); settings: higher = more signal
[4] = biological target: Calmodulin-1 (Homo sapiens) (UniProt P0DP23); assay: small molecules binding calmodulin-1 with EGTA – biochemical, small-molecule microarray, Cy5-labelled CALM1, profiling panel (AID 1111); settings: Cy5-CALM1 binding fluorescence, higher = more signal;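 note: labelled calmodulin applied in Tris saline Tween buffer holding calcium plus EGTA and DTT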
[5] = biological target: Calmodulin-1 (Homo sapiens) (UniProt P0DP23); assay: small molecules binding Ca-loaded calmodulin-1 – biochemical, small-molecule microarray, Cy5-labelled CALM1, plus calcium, artefact control for SMM control-protein annotation, profiling panel (AID 1112); settings: Cy5-CALM1 binding fluorescence, higher = more signal;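 note: score merges spot fluorescence with signal to noise from triplicate slides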
[6] = probe aWnt5a binding to arrayed compounds – biochemical, biotinylated probe, 635/667 nm fluorescence, primary screen (AID 1113); settings: small-molecule microarray, higher = more signal;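 note: score merges 667 nm fluorescence intensity with signal-to-noise per printed feature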
[7] = probe aShh binding to arrayed compounds – biochemical, biotinylated probe, 635/667 nm fluorescence, primary screen (AID 1114); settings: small-molecule microarray, higher = more signal;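 note: probe is biotin-labelled aShh protein from a stem cell growth factor screen; measures binding of labelled protein to compounds printed on the slide; score merges feature fluorescence at 667 nm with signal-to-noise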
[8] = probe aNog binding to arrayed compounds – biochemical, biotinylated probe, 635/667 nm fluorescence, primary screen (AID 1115); settings: small-molecule microarray, higher = more signal;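 note: probe is biotinylated aNog protein used at 0.15 µg/mL for 1 h at 4 C; z-score combines 667 nm fluorescence of each spot with its signal to noise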
[9] = biological target: Torsin-1A-interacting protein 1 (Homo sapiens) (UniProt Q5JTV8); assay: compound microarray binding of lysate hLAP1 – cell lysate, small-molecule microarray, COS7 lysate, 635/667 nm fluorescence, primary screen (AID 1116); settings: 635 nm fluorescence, higher = more signal
[10] = biological target: Alpha-bungarotoxin (Bungarus multicinctus) (UniProt P60615); assay: compounds binding labelled alpha-BTX control protein – biochemical, small-molecule microarray, Alexa647 label, 635/667 nm fluorescence, artefact control for SMM control protein annotation, profiling panel (AID 1117); settings: alpha-BTX-A647 binding fluorescence, higher = more signal
Albumin (Bos taurus) = Albumin (Bos taurus) (UniProt P02769); assay: compounds binding labelled BSA control protein – biochemical, small-molecule microarray, Alexa647 label, 635/667 nm fluorescence, artefact control for SMM control protein annotation, profiling panel (AID 1118); settings: BSA-A647 binding, fluorescence 635 nm, higher = more signal;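 note: score merges 667 nm emission intensity and signal-to-noise per printed compound spot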
[11] = probe aXIP binding to arrayed compounds – biochemical, NeuroSMM set, 635/667 nm fluorescence, primary screen (AID 1119); settings: small-molecule microarray, higher = more signal, called active from +8 up or from −8 down;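 note: probe is the protein aXip251-270 applied at 1 µg/mL to compound-printed slides; binding of probe to printed compounds measured as 667 nm fluorescence plus signal to noise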
[12] = probe aNOTCH3 binding on compound microarray – biochemical, small-molecule microarray, 635/667 nm fluorescence, primary screen (AID 1120); settings: higher = more signal;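 note: probe is a biotin-tagged antibody raised against NOTCH3 rather than NOTCH3 protein; score merges spot fluorescence near 667 nm with spot signal to noise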
[13] = probe aNOTCH2 binding on compound microarray – biochemical, small-molecule microarray, 635/667 nm fluorescence, primary screen (AID 1121); settings: higher = more signal;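 note: score merges feature fluorescence read at 667 nm with its signal to noise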
[14] = biological target: Carbonic anhydrase 2 (Homo sapiens) (UniProt P00918); assay: compounds binding carbonic anhydrase 2 – biochemical, small-molecule microarray, Alexa647-labelled CAII, profiling panel (AID 1122); settings: CAII-A647 binding fluorescence, higher = more signal
[15] = COS7 lysate on small-molecule microarray, probe aHis, 635 nm (AID 1123); settings: COS7 cell lysate, fluorescence, higher = more signal;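 note: z-score combines 667nm fluorescence intensity with signal-to-noise per printed compound spot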
[16] = probe aLAP1 signal on lysate-treated microarray – cell lysate, small-molecule microarray, COS7 lysate, primary screen (AID 1124); settings: probe aLAP1, fluorescence, higher = more signal;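 note: lysate comes from COS7 cells expressing LAP1 and is applied at 0.3 µg/mL; score merges spot fluorescence near 667 nm with signal-to-noise over triplicate slides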
Sam68 (KHDRBS1) = assay: compounds binding KHDRBS1 protein – biochemical, small-molecule microarray, 635 nm fluorescence, primary screen (AID 1125); settings: higher = more signal;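 note: score merges 667 nm channel intensity with signal to noise over triplicate slides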
[17] = test system: Chordin-like protein 2 (CHRDL2); assay: compounds binding chordin-like 2 – biochemical, small-molecule microarray, 635 nm fluorescence, primary screen (AID 1126); settings: fluorescence 635 nm, higher = more signal;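 note: printed compound slides probed with Chrdl2 protein at 4 µg/mL for 1 h at 4 C; score merges 667 nm emission intensity with signal to noise over three replicate slides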
[18] = biological target: Concanavalin-A (Canavalia ensiformis) (UniProt P02866); assay: compounds binding concanavalin A lectin – biochemical, small-molecule microarray, Alexa647 label, 635 nm, artefact control for SMM control protein annotation, primary screen (AID 1127); settings: ConA-A647 binding fluorescence, higher = more signal;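 note: z combines 667 nm emission intensity with signal-to-noise across three replicate slides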
Concanavalin-A (Canavalia ensiformis), sequence (P02866 whole entry, looked up): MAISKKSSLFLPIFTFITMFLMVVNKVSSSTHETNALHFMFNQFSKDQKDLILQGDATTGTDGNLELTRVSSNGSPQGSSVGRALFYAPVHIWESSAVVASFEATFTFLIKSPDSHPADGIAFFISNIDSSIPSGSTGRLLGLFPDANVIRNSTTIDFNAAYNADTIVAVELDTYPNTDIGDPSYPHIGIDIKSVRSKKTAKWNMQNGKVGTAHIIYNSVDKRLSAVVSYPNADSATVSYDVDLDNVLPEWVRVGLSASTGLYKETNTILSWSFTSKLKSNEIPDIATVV

Alpha-bungarotoxin (Bungarus multicinctus), sequence (P60615 whole entry, looked up): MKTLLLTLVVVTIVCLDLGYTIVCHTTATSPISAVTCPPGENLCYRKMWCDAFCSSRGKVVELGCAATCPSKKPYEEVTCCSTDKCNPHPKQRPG
Albumin (Bos taurus), sequence (P02769 whole entry, looked up): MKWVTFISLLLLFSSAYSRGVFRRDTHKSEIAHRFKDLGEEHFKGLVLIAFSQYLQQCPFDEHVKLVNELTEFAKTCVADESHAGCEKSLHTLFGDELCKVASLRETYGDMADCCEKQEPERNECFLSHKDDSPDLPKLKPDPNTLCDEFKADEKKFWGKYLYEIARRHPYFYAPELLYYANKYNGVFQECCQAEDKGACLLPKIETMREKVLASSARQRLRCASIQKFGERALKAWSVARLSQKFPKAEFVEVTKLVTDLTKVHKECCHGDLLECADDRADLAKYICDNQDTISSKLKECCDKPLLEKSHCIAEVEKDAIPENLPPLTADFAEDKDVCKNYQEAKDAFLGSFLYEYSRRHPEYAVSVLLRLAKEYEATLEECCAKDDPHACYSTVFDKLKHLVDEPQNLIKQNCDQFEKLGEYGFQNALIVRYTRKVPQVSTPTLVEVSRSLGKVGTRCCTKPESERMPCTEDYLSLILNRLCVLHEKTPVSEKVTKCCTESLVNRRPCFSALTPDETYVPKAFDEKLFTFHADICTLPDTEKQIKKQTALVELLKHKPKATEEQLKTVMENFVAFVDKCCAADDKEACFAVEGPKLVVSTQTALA
Left-right determination factor 2 (Homo sapiens), sequence (O00292 whole entry, looked up): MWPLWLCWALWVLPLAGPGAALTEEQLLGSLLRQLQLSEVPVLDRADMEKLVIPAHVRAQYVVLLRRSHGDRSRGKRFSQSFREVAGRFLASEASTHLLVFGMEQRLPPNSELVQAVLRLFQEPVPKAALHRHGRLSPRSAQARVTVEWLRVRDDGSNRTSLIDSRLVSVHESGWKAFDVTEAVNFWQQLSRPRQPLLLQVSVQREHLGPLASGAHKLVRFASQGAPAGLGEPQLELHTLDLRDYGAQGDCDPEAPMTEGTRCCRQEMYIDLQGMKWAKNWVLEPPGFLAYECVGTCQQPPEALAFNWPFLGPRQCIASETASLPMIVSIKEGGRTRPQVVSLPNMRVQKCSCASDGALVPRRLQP
Torsin-1A-interacting protein 1 (Homo sapiens), sequence (Q5JTV8 whole entry, looked up): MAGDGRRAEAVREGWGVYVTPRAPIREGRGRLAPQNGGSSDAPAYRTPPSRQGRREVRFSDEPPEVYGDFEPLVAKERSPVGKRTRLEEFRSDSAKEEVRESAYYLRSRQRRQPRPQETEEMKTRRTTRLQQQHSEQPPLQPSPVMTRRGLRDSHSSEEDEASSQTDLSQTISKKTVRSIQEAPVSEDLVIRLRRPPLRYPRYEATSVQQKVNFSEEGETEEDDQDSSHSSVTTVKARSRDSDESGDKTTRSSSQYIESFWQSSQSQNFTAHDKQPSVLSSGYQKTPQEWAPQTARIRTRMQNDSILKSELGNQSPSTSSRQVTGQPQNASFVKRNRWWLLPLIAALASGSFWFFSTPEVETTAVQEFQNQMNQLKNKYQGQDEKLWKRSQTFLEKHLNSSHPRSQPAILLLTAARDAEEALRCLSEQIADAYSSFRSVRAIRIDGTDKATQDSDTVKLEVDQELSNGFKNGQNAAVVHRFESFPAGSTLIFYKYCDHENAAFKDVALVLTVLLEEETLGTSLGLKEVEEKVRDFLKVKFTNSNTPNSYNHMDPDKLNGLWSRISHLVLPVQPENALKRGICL

Structure (SMILES)	composite z-score [1]	z-score [2]	composite z-score [3]	composite z-score [4]	composite z-score [5]	composite z-score [6]	composite z-score [7]	composite z-score [8]	composite z-score [9]	composite z-score [10]	composite z-score (Albumin (Bos taurus))	composite Z-score [11]	composite z-score [12]	composite z-score [13]	composite z-score [14]	composite z-score [15]	composite z-score [16]	composite z-score (Sam68 (KHDRBS1))	composite z-score [17]	composite z-score [18]
O=C1O[C@H](c2ccccc2)[C@H](c2ccccc2)N2[C@H]1[C@@H](C(=O)N1CCCCCCC1)[C@]1(C(=O)Nc3ccc(C#CCCO)cc31)[C@H]2c1ccc(O)cc1	1.52	-0.637	1.69	3.02	1.75	1.62	2.01	0.939	5.54	4.23	0.777	9.39 (active)	2.27	1.18	0.91	4.64	1.53	1.35	1.68	1.17
COc1ccc(C(O)C2C=CC3C(=O)N(c4ccccc4)C(=O)C3N2Nc2ccccc2F)c2ccccc12 (stereo not given)	0.459	-0.673	0.903	2.6	0.994	0.416	0.425	1.26	1.28	2.12	0.968	0.882 (inactive)	0.785	0.579	0.762	2.23	1.34	1.3	-0.316	1.21
CCCCC(=C=CC[C@H](O)c1ccccc1OCCO)CCO	0.5	-1.69	-0.115	-0.541	-0.533	-0.0031	-0.108	0.0796	0.228	0.124	0.0552	0.849 (inactive)	-0.16	-0.164	0.524	1.91	0.0655	0.597	-0.336	-0.14
COc1c(C)cc(-c2nc(-c3ccccc3)c3c(c2C)CO[Si]3(C(C)C)C(C)C)cc1C	0.0725	-0.77	0.513	0.0032	0.154	-0.0478	-0.0769	0.239	-0.0032	-0.0073	-0.116	0.257 (inactive)	0.178	-0.0048	-0.0127	0.275	-0.314	0.214	0.264	-0.53
C[C@@]1([C@@H](NS(=O)(=O)c2cccc3cccnc23)c2ccc(-c3ccccc3)cc2)C[C@H]1C1CCCCC1	0.917	-0.479	-0.504	1.02	1.38	0.122	1.05	2	0.562	0.33	0.533	-0.343 (inactive)	0.314	0.131	0.549	2.06	0.165	0.292	-0.214	0.391
C=CCNC(=O)[C@@H]1[C@H]2C(=O)O[C@H](c3ccccc3)[C@H](c3ccccc3)N2[C@H](c2ccc(OCCO)cc2)[C@@]12C(=O)N(C(=O)OCCOC)c1ccccc12	1.11	-0.945	0.47	0.789	0.132	-0.096	0.0639	-0.103	1.58	1.04	0.258	1.01 (inactive)	-0.0362	-0.0432	0.589	2.37	0.67	1.29	0.389	1.03
C=C(/C=C\CNS(=O)(=O)c1ccc(C)cc1)[C@H](O)[C@H]1CCCN1S(=O)(=O)c1ccccc1[N+](=O)[O-]	-0.251	-3.55	0.318	-0.337	-0.477	-0.0405	-0.138	-0.219	0.612	0.293	0.678	-0.429 (inactive)	0.0026	-0.147	0.319	0.119	-0.538	0.127	0.411	0.152
CN1C(=O)C2C(C1=O)C1C=C(CCCO)C2C(C2CC2)N1C (stereo not given)	-0.524	0.669	-0.151	0.394	0.535	-0.328	0.0062	-0.0477	2.83	-0.685	0.913	0.178 (inactive)	-0.16	-0.149	0.839	0.746	-0.67	-0.293	-0.338	-1.39
COC(=O)C1=CC(CCCO)=CC(c2ccc(CN3CCCC3)cc2)N(C)C=C1C(=O)OC (stereo not given)	1.3	-0.979	0.0465	1	0.316	0.002	0.582	0.776	1.66	0.57	0.935	1.22 (inactive)	-0.105	0.0334	0.866	1.72	0.181	1	0.164	0.361
CCCCN1CC=CC23O[C@@H]4/C=C\CCCOC(=O)C4[C@H]2C(=O)N(CCCCCCO)[C@@H]3C1=O (stereo not given in full)	0.528	0.284	-1.53	-1.12	-0.439	-0.152	0.0639	-0.346	3.21	-1.09	-0.768	0.276 (inactive)	-0.165	-0.172	0.83	1.66	1.17	0.177	-1.87	-0.535
COc1ccc(C#Cc2ccc3c(c2)[C@]2(C(=O)N3)[C@H](c3ccccc3OCCO)N3[C@H](c4ccccc4)[C@H](c4ccccc4)OC(=O)[C@H]3[C@@H]2C(=O)NC[C@H](O)c2ccccc2)cc1	1.32	-2.93	1.02	1.11	-0.127	-0.0846	-0.16	-0.479	1.01	1.26	0.579	-0.419 (inactive)	0.11	-0.0942	0.373	1.98	0.359	1.32	-0.0767	1.07
